USP8 inh: blocks human USP8 ubiquitin-rhodamine cleavage. P40818. purified USP8, Ub-rhodamine cleavage fluorescence, 30 min. inhibition, % at 20 µM. 47,000 tested, 4.2% active. AID 1645853
USP17 inh: human USP17-like deubiquitinase inhibition | 47,000 tested, 6.5% active | A8MUK1 | purified USP17, Ub-rhodamine cleavage fluorescence, 3 h | AID 1645855 | inhibition, % at 50 µM
USP30 inh: blocks human USP30 ubiquitin-rhodamine cleavage; purified USP30, Ub-rhodamine cleavage fluorescence; inhibition, % at 25 µM; 47,000 tested, 5.3% active
Of the large screens only hits and unclear results are named; the others gave an inactive call. This is a sample that favours compounds with a hit; in the whole collection about 12% have one here. Rule as the data show it: active = inhibition above about 30%; inactive = the rest.

Cn1cccc1C(=O)C(=O)Nc1ccc(F)cc1F	none
Cc1noc(-c2cc(=O)n(CC(=O)NC3CCCC3)c3ccccc23)n1	USP8 inh 35
Cc1cc(N2CCCCC2)nc2ccc(NC(=O)c3ccncc3)cc12	none
O=c1[nH]c2c(cnn2Cc2ccccc2)c(O)c1-c1nc(-c2cccc(F)c2)no1	none
Cn1cc2c(n1)C(C(=O)NCCc1c[nH]c3ccc(F)cc13)CNC2 (configuration not stated)	none
CCC1=N[C@@]2(CC[C@@H]3CN(C(=O)NC4CCCC4)C[C@@H]32)C(=O)N1CC1CC1	none
CC(C)C(=O)N1C[C@H]2CN(C(=O)c3cscn3)C[C@H]2C1	none
COc1cccc(F)c1-c1nc(C)c(C(=O)NCc2ccccc2)s1	none
COc1ccc(NC(=O)N2CCn3cccc3C2c2ccc(F)cc2)cc1OC (configuration not stated)	none
N#Cc1c(Cl)cccc1Oc1ccc(S(=O)(=O)N2CCOCC2)cc1	none
CSc1nc(SCC(=O)N(c2ccccc2)c2ccccc2)c2c3c(sc2n1)COC(C)(C)C3	none
O=S(=O)(NC1CCCc2ccccc21)c1ccc(F)cc1 (configuration not stated)	USP30 inh 34
c1ccc2c(-c3nc(C4CC4)no3)nnc(NCCCN3CCOCC3)c2c1	USP30 inh 36
CCC(=O)Nc1cc(=O)[nH]c2nc(-c3ccc(OC)cc3)nn12	none
CCC(=O)Nc1ccc(-n2cnc(C(=O)NC3CCCCCC3)c2)nc1	none
O=C(Nc1sc2c(c1-c1nc3ccccc3[nH]1)CCCC2)c1ccncc1	USP8 inh 31
Cc1ccc(S(=O)(=O)Cc2noc(CCC(=O)N3CCOCC3)n2)cc1	none (no result: USP17 inh)
CNC(=O)N1CCc2nc(C(=O)NCc3ccccc3)sc2CC1	none
O=C(Nc1sc2c(c1-c1nc3ccccc3[nH]1)CCCC2)c1ccccc1[N+](=O)[O-]	USP8 inh 32
Cc1cccc(Nc2cc(C3CCN(C(=O)c4cncnc4)CC3)ccn2)n1	USP30 inh 31.7
COc1ccccc1NC(=O)N1Cc2cccn2-c2ccccc21	none
N#Cc1c(-c2ccc(Cl)cc2)ccn2nc(-c3ccco3)nc12	USP8 inh 48
Cc1ccc(N2CCCn3c2nc2c3c(=O)n(CCN3CCOCC3)c(=O)n2C)cc1	USP30 inh 34
Cc1ccn(-c2ccc(NC(=O)C3CCCCC3)cc2)n1	USP17 inh 57.1
COc1cccc(C2Nc3ccccc3C(=O)N2c2ccccc2C)c1OC (configuration not stated)	none
Cn1c(CSc2ncn[nH]2)nc2ccccc21	none
O=C1C[C@@H]2O[C@H](CNC(=O)[C@@H]3CN(CCN3C(=O)C3CCOCC3)C(=O)[C@@H]3C[C@@H](CN3C3CCC3)N1)[C@@H](O)[C@H]2O	none
Cc1cc(NC(=O)CSc2nccn2-c2ccc(F)cc2)no1	none
Cc1ccc(N=Cc2sc(O)c3ccccc23)c(C)c1	none
COc1ccccc1CNc1ccc(S(=O)(=O)Nc2ccccc2)cc1[N+](=O)[O-]	none
Cc1ccccc1CN[C@H]1CS(=O)(=O)C[C@@H]1S(=O)(=O)c1ccccc1	none
c1cc(N2CCOCC2)ccc1-c1csc(-c2ccc3c(c2)OCCO3)n1	USP17 inh 40
Cn1nccc1-c1cccc(-c2noc(-c3cccc(NC(=O)c4ccco4)c3)n2)c1	none (no result: USP30 inh)
CCOc1ccc(-n2ccnc(SCC(=O)Nc3ccccc3Cl)c2=O)cc1	USP8 inh 53, USP17 inh 30
COc1ccc(CCNC(=O)[C@H](CCSC)NC(=O)N2CCn3c2nc2ccccc23)cc1OC	USP17 inh 35, USP30 inh 75
O=C1Nc2c(Cl)cc(Cl)cc2C1(O)c1sc(NC2CCCCC2)nc1-c1ccccc1 (configuration not stated)	USP8 inh 87, USP17 inh 66
CCc1csc(-c2cn(CC(=O)Nc3cc(C)ccc3C)cn2)n1	USP8 inh 39, USP17 inh 49
COc1ccc(-c2cc(C(=O)Nc3cccc(F)c3)c3ccccc3n2)cc1	none
Fc1cccc(-c2nnc(C3CC34CCNCC4)o2)c1 (configuration not stated)	none
Cc1ccc(C(=O)N2CC[C@](O)(c3ccccc3)[C@H](N(C)C)C2)cn1	none (no result: USP17 inh)
CC(=O)c1cccc(S(=O)(=O)Nc2cccc(S(=O)(=O)N3CCOCC3)c2)c1	none
Cc1nc(-c2cccc(NC(=O)CNC(=O)c3sc4ccccc4c3Cl)c2)cs1	none
O=C(Nc1ccccc1Cl)c1ccc(CN2CCC(Cc3ccccc3)CC2)cc1	none
CCCCCCCC(=O)c1c(O)cc(O)cc1CC(=O)O	none
Cc1nc2c(-c3ccncc3)nsc2c(=O)n1CC(=O)Nc1ccccc1F	USP17 inh 46
